Reference: PubChem BioAssay

Legend:
[1] = biological target: PEG-3 (UniProt Q6IN02); test: inhibition of PEG-3 promoter-driven reporter – cell-based, HeLa, luciferase, CREF/GAPDH counter-screen panel, dose response (AID 624167); conditions: CREF/GAPDH counter-screens; HeLa PEG-Prom luciferase reporter, overnight, run 1, dose range 1, at 100 µM (top of the series) unless noted
[2] = biological target: PEG-3 (UniProt Q6IN02); test: as above; conditions: CREF/GAPDH counter-screens; HeLa PEG-Prom luciferase reporter, overnight, run 2, dose range 1, at 100 µM (top of the series) unless noted

Chain of PEG-3 (Q6IN02 whole entry, looked up): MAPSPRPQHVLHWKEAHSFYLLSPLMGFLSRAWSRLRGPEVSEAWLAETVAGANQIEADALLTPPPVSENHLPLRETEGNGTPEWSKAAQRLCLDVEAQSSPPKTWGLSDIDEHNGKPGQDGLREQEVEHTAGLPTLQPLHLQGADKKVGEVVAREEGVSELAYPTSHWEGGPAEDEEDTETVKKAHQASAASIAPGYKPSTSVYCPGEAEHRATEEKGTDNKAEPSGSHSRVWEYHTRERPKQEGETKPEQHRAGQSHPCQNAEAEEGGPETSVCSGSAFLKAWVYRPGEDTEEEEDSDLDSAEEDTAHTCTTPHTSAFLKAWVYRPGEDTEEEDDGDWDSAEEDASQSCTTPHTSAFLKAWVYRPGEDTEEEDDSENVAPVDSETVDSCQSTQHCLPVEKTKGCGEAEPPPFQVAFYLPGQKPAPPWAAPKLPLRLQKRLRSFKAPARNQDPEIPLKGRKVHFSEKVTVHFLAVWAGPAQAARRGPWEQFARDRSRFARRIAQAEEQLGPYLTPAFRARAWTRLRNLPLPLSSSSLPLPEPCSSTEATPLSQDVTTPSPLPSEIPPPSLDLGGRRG

Row | Structure (SMILES) | inhibition [1] | inhibition [2]
1 | Cc1ccc(S(=O)(=O)N2CCCCC2)cc1C(=O)N(C)CC(=O)Nc1ccc(Cl)c(C(F)(F)F)c1 | 74.6% | 60.6%
2 | C=CCN=C1NN=C(c2cc(C)n(CC=C)c2C)CS1 | 93.6% | 97.6%
3 | COc1cccc(/C=C2/Sc3ccc(C(=O)NCCCN4CCCC4)cc3NC2=O)c1 | 102% | 99%
4 | CCCN1C/C(=C/c2cccc([N+](=O)[O-])c2)C(=O)/C(=C/c2cccc([N+](=O)[O-])c2)C1 | 26.2% | 30.1%
5 | Cc1cccc(N2CCN(C(=O)C3CCN(c4ncnc5c4nc4n5CCCCC4)CC3)CC2)c1C | 101% | 90.7%
6 | Fc1ccc([C@@H]2CCNC[C@H]2COc2ccc3c(c2)OCO3)cc1 | 102% | 101%
7 | Cn1nnnc1Sc1ncnc2scc(-c3ccc4c(c3)OCO4)c12 | 102% | 97.4%
8 | CN(C)CCCN1c2ccccc2Sc2ccc3ccccc3c21 | 94.6% | 98.6%
9 | O=C(c1cc(-c2cccs2)nn1-c1ccccc1)N1CCN(S(=O)(=O)c2ccccc2)CC1 | -25.3% | 27.8%
10 | CCC(C)NCCOCCOc1ccc(Cl)c2ccccc12 (stereo unspecified) | 102% | 98.8%
11 | CN[C@H]1C[C@H]2c3[nH]c4ccc(-c5cccc(C)c5)cc4c3CCN2C[C@H]1[C@H](C)O | 99% | 100%
12 | CCOC(=O)c1c(NC(C)=O)sc2c(OCC(O)CNC(C)(C)C)c(Br)ccc12 (stereo unspecified) | 102% | 93.7%
13 | OCCNCc1cc(Br)ccc1OCc1ccc(Cl)cc1Cl | 101% | 101%
14 | CCCC(=O)NC(c1cccc([N+](=O)[O-])c1)c1ccc2cccnc2c1O (stereo unspecified) | 75.7% [run 1, dose range 1, at 50 µM] | 98.9%
15 | COc1ccccc1N1CCN(C(=O)c2sc3ncnc(N4CCN(c5ccccn5)CC4)c3c2C)CC1 | 88.3% | 93.5%
16 | Oc1ccc(C23CCCC2C2(CCCC2)c2ccc(O)cc2O3)c(O)c1 (stereo unspecified) | 99.4% | 95.5%
17 | CC(NNC(=S)N1CCN(c2ccccn2)CC1)c1nccc2ccccc12 (stereo unspecified) | 98.7% | 99.9%
18 | O=c1cc2oc3cc(O)c(O)cc3c(-c3ccccc3[N+](=O)[O-])c-2cc1O | 93.5% | 99.6%
19 | COc1cccc(-c2cnc3c(NC=O)cc(-c4cccc(C(=O)N(C)C)c4)cn23)c1 | 98.8% | 97.5%
20 | Cc1nc2c(OCc3ccc(OC(F)F)cc3)cccn2c1N(C)C(=O)CCC1CCCC1 | 95.4% | 99.7%
21 | CN1CCC(N(C)S(=O)(=O)c2ccc(NC(=O)COc3ccc(Br)cc3Cl)cc2)CC1 | 99.8% | 101%
22 | CC(=O)Nc1ccc(S(=O)(=O)N(Cc2cccnc2)Cc2cc3ccccc3[nH]c2=O)cc1 | 11.2% | -18.5%
23 | Cc1ccc(C)c(CN2CCC(CNC(=O)Nc3ccc(F)c(Cl)c3)CC2)c1 | 102% | 101%
